Only some compounds are listed: those with a hit (about 4.5% of all), similar ones and a draw of the others.
GAA850 FXN act: increases GAA850 frataxin promoter reporter activity; activation, % at 6 µM; AID 540364; 360,000 tested, 0.56% active; HEK293 lucGAA850 FXN promoter luciferase reporter, 24 h; percent of 10 µM SAHA response;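 active = activation above the average of all compounds screened plus 3 SD, cutoff fixed separately per campaign, cut at about 7.5% in these data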;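 also: 0% = DMSO wells and 100% = 10 µM SAHA wells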
hgDAF12 agonist: hgDAF-12 agonism, primary luciferase screen | HEK293 GAL4-hgDAF12 UAS-luciferase reporter, agonist luminescence; normalized to butyrate control | activation, % at 6.8 µM | 370,000 tested, 1.8% active;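 active = activation above a cutoff set at the mean of all screened compounds plus 3 SD, cut at about 10% in these data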;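 also: 0% = DMSO wells and 100% = sodium butyrate wells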
DAX1 inh-1: DAX1 (NR0B1) inhibition, primary screen; HEK293T StAR-luciferase reporter, SF-1/DAX-1 repression relief; inhibition, % at 6.8 µM; 370,000 tested, 1.1% active; AID 652010;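 active = inhibition above the mean over all tested compounds plus 3 SD, cut at about 3.6% in these data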;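 also: 0% = DAX-1 cells with DMSO and 100% = cells lacking DAX-1 with DMSO; higher inhibition means more luminescence from relief of DAX-1 repression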
ssDAF12 agonist: S. stercoralis DAF-12 activation, primary screen; HEK293 ssDAF-12/GRIP1 lit1-tk-luc reporter, luminescence; % of 3 µM dafachronic acid response; activation, % at 6.8 µM; AID 652126; 370,000 tested, 1% active;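 active = activation above the mean over all tested compounds plus 3 SD, cut at about 0.9% in these data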;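 also: 0% = DMSO-only wells and 100% = 3 µM delta7-dafachronic acid wells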
DAX1 inh-2: inhibits human nuclear receptor DAX1; HEK293 Gal4-DAX1 luciferase reporter, luminescence; AID 504766; 340,000 tested, 0.99% active; inhibition, % at 6.75 µM;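 active = inhibition above the mean over all tested compounds plus 3 SD, cut at about 4.2% in these data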;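 also: 0% = DAX1-transfected cells with DMSO and 100% = empty-vector control cells with DMSO; inhibition shows as a rise in luminescence from relieved DAX1 repression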
Target sequence (P51843 207-470 limits assumed): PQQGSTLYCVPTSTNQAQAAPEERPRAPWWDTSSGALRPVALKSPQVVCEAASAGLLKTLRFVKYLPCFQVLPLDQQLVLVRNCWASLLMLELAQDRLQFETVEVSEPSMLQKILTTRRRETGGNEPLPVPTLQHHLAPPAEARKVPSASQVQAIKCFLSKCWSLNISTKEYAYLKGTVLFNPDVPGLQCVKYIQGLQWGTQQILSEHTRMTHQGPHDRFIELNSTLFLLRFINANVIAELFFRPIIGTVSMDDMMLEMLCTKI
hcDAF-12 act: activates DAF-12 receptor from parasite H. contortus; HEK293 hcDAF-12 lit1-tk-luc reporter, luminescence; 0% DMSO, 100% Δ7-dafachronic acid; activation, % at 6.8 µM; 370,000 tested, 1.4% active; AID 652067;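 active = activation above the mean of all tested compounds plus 3 SD, cut at about 5.5% in these data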;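 also: 100% = response to 3 µM Δ7-dafachronic acid high control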
The depositor's hits bear a star; · = not tested or not shown.

SMILES | GAA850 FXN act | hgDAF12 agonist | DAX1 inh-1 | ssDAF12 agonist | DAX1 inh-2 | hcDAF-12 act
C=CCn1c(O)c(C(CC)=Nc2ccc(C(=O)O)cc2)c(=O)[nH]c1=O | 0 | 1 | 0 | 0 | 1 | 1
S=P1(Oc2ccccc2)Nc2ccccc2N1 | 1 | 12* | 2 | 0 | 2 | 3
Cc1ccc(S(=O)(=O)Cc2ccc(C(=O)N3CCC4(CC3)OCCO4)o2)cc1 | 0 | 0 | 0 | -1 | 1 | 5.8*
COc1cc2c(cc1/C=C/[N+](=O)[O-])OCO2 | -2 | -4 | -1 | -2 | -1 | -1
Brc1ccc2c(c1)-n1nncc1CN(CC1CCCCC1)C2 | · | -2 | 1 | -2 | · | -2
C[C@]12CCC3[C@@H](CC[C@@H]4C[C@H](O)CC[C@]34C)[C@@H]1CCC2=O (some centres undefined) | 1 | 1 | 1 | -2 | 0 | -4
COc1ccc2c(c1)C(NC(C)=O)CCc1cc(OC)c(OC)c(OC)c1-2 (centres undefined) | -2 | -3 | 3.9* | 0 | 1 | 0
C[C@H]1CC[C@@H]2[C@@H](C)[C@H]3[C@H](C[C@H]4[C@@H]5CC=C6C[C@@H](O[C@@H]7O[C@H](CO)[C@H](O)[C@H](O[C@@H]8O[C@H](CO)[C@@H](O)[C@H](O)[C@H]8O)[C@H]7O[C@@H]7O[C@@H](C)[C@H](O)[C@@H](O)[C@H]7O)CC[C@]6(C)[C@H]5CC[C@]34C)N2C1 | -3 | -7 | -2 | -1 | 4.3* | -2
COc1ccc(CC2=NCCc3cc(OC)c(OC)cc32)cc1OC | -2 | 0 | -1 | -1 | · | -3
C[C@]12CCC3C(CC[C@H]4C[C@@H](O)CC[C@]34C)[C@H]1C=CC2=O (some centres undefined) | 9.4* | -2 | -1 | -1 | 1 | -1
C[C@]12CC[C@@H](O)C[C@@H]1CC[C@@H]1[C@@H]2CC[C@]2(C)C(=O)[C@H](O)C[C@@H]12 | -1 | · | · | · | 0 | ·
COc1cc(/C=C/[N+](=O)[O-])ccc1OC(=O)c1cccnc1 | 2 | -2 | 0 | 1.3* | 0 | 5
O=c1c2ccccc2nc(/C=C/c2ccccn2)n1-c1ccccc1 | 2 | 10* | -1 | -1 | -1 | -2
O=C1NC(=S)N(C2CC2)C(=O)/C1=C/c1ccc2c(c1)CCN2CCCCl | -1 | 6 | -1 | 1 | 0 | 4
Cc1ccc2n1Cc1cnnn1-c1ccccc1-2 | 3 | 0 | -1 | 0 | 1 | -1
Cc1cc(OCC(=O)NC(Cc2ccc(Cl)cc2)C(=O)O)c2c3c(c(=O)oc2c1)CCC3 (centres undefined) | 1 | 3 | 0 | -1 | 5.8* | 0
Cc1ccc(C(=O)C2CN(C)CC2C(=O)c2ccc(C)cc2)cc1 (centres undefined) | 3 | 11* | 1 | -1 | 2 | 0
Cc1c(NP(=O)(C(C)(C)C)C(C)(C)C)c(=O)n(-c2ccccc2)n1C | -1 | -1 | -1 | -1 | 1 | -1
COC(=O)C1C(c2ccc(C)cc2)CC2CCC1N2C (centres undefined) | · | -5 | 0 | 0 | · | 0
Cc1ccc(C(=O)C2CN3CCC2CC3)cc1 (centres undefined) | -1 | 1 | 0 | -1 | 4 | -2
CC(C)COC(=O)N1Cc2ccccc2-n2nncc2C1 | 1 | 2 | 1 | -2 | 0 | -2
Cc1cc(=O)oc2c(C)c(OCC(=O)N3CCC(C(=O)O)(c4ccccc4)CC3)ccc12 | 3 | 3 | 1 | -1 | 4.6* | -1
COc1cc2c(c(OC)c1OC)-c1ccc(O)c(=O)cc1C(NC(C)=O)CC2 (centres undefined) | -2 | -5 | 1 | 0 | 6.4* | 1
CCc1ccc(-c2nn(Cc3ccccc3)cc2C=O)cc1 | 6 | 13* | 3 | -1 | 1 | 2
COc1ccc(OC)c(-n2c(O)c(/C=C3\C=Nc4ccccc43)c(=O)[nH]c2=O)c1 | 4 | 7 | 0 | 2.9* | 1 | 4
c1ccc(-c2nc(N3CCOCC3)s[n+]2-c2ccccc2)cc1 | 3 | 12* | 2 | 0 | 2 | 3
Nc1ccc2ccccc2c1 | -1 | 0 | 1 | 0.9* | 1 | 5
COc1ccccc1C1C([N+](=O)[O-])=C(N)Oc2c1c(=O)oc1ccccc21 (centres undefined) | 0 | -1 | 1 | -1 | 2 | -1

Bioassay records (PubChem)
